Source: PubChem BioAssay
The list is not random: actives were taken first. Their share in the collection is about 4.5%.
PrP UTR inh = inhibition of PrP 5' UTR reporter expression; cell-based PrP 5' UTR mRNA reporter, plate reader; inhibition, % (test concentration not listed); hit rate 0.35% among 340,000; AID 488862, 2010; in the data active = inhibition above about 52%; note: 0 = median of the neutral control wells
GDH-TPI counter-1 = GDH-TPI coupling enzyme inhibitors, primary screen, artefact control for M. tuberculosis FBA inhibitor project, biochemical, absorbance, full deck | GDH-TPI coupled enzyme counterscreen, NADH absorbance | hit rate 1.2% among 360,000 | inhibition, % at 4.8 µM; in the data active = inhibition above about 30%;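 note: 0% = DMSO wells and 100% = wells lacking the enzyme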
FBA Mtb inh = Mtb FBA enzyme inhibitors, primary screen, biochemical, fluorescence, strain H37Rv | Fructose-bisphosphate aldolase (Mycobacterium tuberculosis (strain ATCC 25618 / H37Rv)), … | hit rate 2.3% among 360,000 | inhibition, % at 1 µM | purified M. tuberculosis FBA, fluorescence read-out;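 note: 0% = vehicle and 100% = reference inhibitor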
Target sequence (P9WQA3 whole entry, looked up): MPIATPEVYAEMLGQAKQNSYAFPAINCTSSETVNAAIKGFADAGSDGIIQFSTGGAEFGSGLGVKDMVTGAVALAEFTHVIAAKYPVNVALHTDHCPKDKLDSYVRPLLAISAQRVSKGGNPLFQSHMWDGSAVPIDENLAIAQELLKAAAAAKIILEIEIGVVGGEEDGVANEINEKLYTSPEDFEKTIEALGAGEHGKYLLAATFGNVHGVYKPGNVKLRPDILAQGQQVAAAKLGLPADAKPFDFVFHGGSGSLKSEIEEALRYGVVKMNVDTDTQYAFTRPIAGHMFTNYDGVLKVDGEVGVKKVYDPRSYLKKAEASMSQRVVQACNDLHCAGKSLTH
PrPC TRFRET = inhibitors of human cell surface prion protein PrPC, primary screen, cell-based, TR-FRET. TR-FRET read-out. inhibition, % at 13.8 µM. hit rate 0.43% among 370,000. AID 720596, 2013; in the data active = inhibition above about 24%; note: 0% = median of the test wells and 100% = reference compound wells
BJeLR viability = MLPCN primary cell-based screen for lethality selective to Ras in HRASV12 cells; BJeLR (HRASV12) viability, CellTiter-Glo ATP luminescence, 48 h; inhibition, % (concentration not given with the values); hit rate 0.17% among 300,000; in the data active = inhibition above about 50%
PfHsp40 yeast = rescue of yeast from PfHsp40 toxicity, primary screen, S. cerevisiae, ATP luminescence | S. cerevisiae expressing PfHsp40, growth rescue | growth rescue, % at 12.5 µM | hit rate 0.68% among 340,000; in the data active = growth rescue above about 28%, passing the limit was not always enough;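 note: yeast W303a lacking pdr1 and pdr3 grown in galactose medium; growth measured after three days at 30 °C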
Mtb FBA inh conf = M. tuberculosis aldolase blockers, biochemical, fluorescence, strain H37Rv, confirmation; hit rate 78% among 5,600; purified M. tuberculosis FBA, fluorescence read-out; shares compounds with FBA Mtb inh; inhibition, % at 1 µM;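 note: 0% = vehicle wells and 100% = reference inhibitor wells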
GDH-TPI counter-2 = GDH-TPI coupling enzyme inhibitors, artefact control for M. tuberculosis FBA inhibitor project, biochemical, fluorescence, high throughput. inhibition, % at 1 µM. hit rate 81% among 5,600. shares compounds with FBA Mtb inh. GDH-TPI coupled enzyme counterscreen; in the data active = inhibition above about 10%
Active calls of the source: *; / = no result given; + = active, no number. Cut-off read from the data, not from the text of the source, unless noted: active = inhibition above about 27%; inactive = the rest.

SMILES | PrP UTR inh | GDH-TPI counter-1 | FBA Mtb inh | PrPC TRFRET | BJeLR viability | PfHsp40 yeast | Mtb FBA inh conf | GDH-TPI counter-2
CCC(C)NC(=O)Cn1c(-c2ccccc2)cc(C(C)=O)c1C (stereo not given) | -15 | 4 | 2 | 3 | 3 | 0 | / | /
O=C(CSc1nc2nc(-c3cccs3)cc(C(F)(F)F)c2c(=O)[nH]1)NCc1ccco1 | -16 | 7 | 95* | 19 | 1 | 0 | 2 | -8
COc1ccc2nc(-c3ccc(F)cc3)sc2c1 | 21 | 9 | 98* | -5 | 1 | 2 | + | +
Cc1ccc(-c2cc(C)nc3ncnn23)cc1 | -17 | 10 | 16 | 4 | -10 | 1 | / | /
COc1ccccc1/C=C/C=N/NC(=O)CCn1nnc2ccccc21 | -10 | 19 | -1 | -8 | 0 | 1 | / | /
COc1cc(O)oc1C=Nc1ccc(C(=O)O)cc1 | -12 | 18 | 4 | -7 | 41 | 0 | / | /
O=C(c1c[nH]c2ccc(S(=O)(=O)N3CCC4(CC3)OCCO4)cc2c1=O)N1CCOCC1 | -1 | 5 | 24 | 6 | -11 | -1 | / | /
O=C(NCc1ccco1)c1cc(-c2ccccc2)nc2ccccc12 | -14 | 8 | 0 | -4 | 0 | -1 | / | /
C[C@H](CO)N1C[C@H](C)[C@@H](CN(C)C(=O)NC2CCCCC2)Oc2ccc(NC(=O)CCC(F)(F)F)cc2C1=O | 0 | -1 | 76* | -4 | / | 1 | 2 | 0
N#Cc1nc(-c2ccccc2Cl)oc1N1CCOCC1 | -3 | 29 | 33* | -2 | -6 | -1 | 113* | 92*
Cc1c(OC(C)C(=O)N[C@H](C(=O)O)c2ccccc2)ccc2c3c(c(=O)oc12)CCCC3 (stereo not given in full) | 7 | 28 | 81* | 9 | 4 | 2 | 81* | 59*
N#Cc1c(-c2ccc(F)cc2)c2c([nH]c1=O)-c1ccccc1OC2 | -47 | -8 | 105* | 8 | 8 | 0 | + | +
O=C(NCc1ccco1)c1ccc2ccccc2n1 | -20 | -2 | 0 | 7 | 3 | 2 | / | /
Cc1ccc(N2CC(=O)N(NC(=O)c3sc4nc(C)cc(C)c4c3N)CC2=O)cc1 | -11 | 6 | 48* | -8 | 5 | 1 | 59* | 47*
Cc1nc(SCC(=O)N2CCN(c3ccccc3)CC2)c2oc3ccccc3c2n1 | -30 | 9 | 31* | -4 | -1 | 8 | + | +
Cc1c(C)c2c(OCC(=O)NCC(C)C)cc3c(c2oc1=O)CCC(C)(C)O3 | -40 | -7 | 57* | 0 | 5 | 0 | + | 190*
N#Cc1cccc(NC(=O)O[C@@H]2CC[C@@]34CCCN3C(=O)CCC[C@H]4C2)c1 | / | / | / | 4 | / | / | / | /
CC1(C)CC(=O)c2cc(OCC(=O)NCCCN3CCN(c4ccc(F)cc4)CC3)ccc2O1 | / | 9 | 13 | -4 | 3 | 0 | / | /
Cc1ccc(C)c(S(=O)(=O)N2CCN(C(=O)[C@@H]3CCCN3C(=O)c3cccs3)CC2)c1 | -28 | 10 | 1 | -1 | / | 0 | / | /
COC(=O)[C@]12C[C@H](CC(=O)NCc3cccc(C(F)(F)F)c3)C(=O)N(Cc3ccc(Cl)cc3Cl)C1=C[C@H](C1CCCC1)O[C@@H]2C | / | / | / | -3 | / | / | / | /
C=CCn1c(SCC#N)nc2sc(CC)cc2c1=O | -19 | -2 | -2 | 5 | 2 | -1 | / | /
COc1cc(/C=C/c2nc3ccccc3c(=O)n2-c2ccccc2O)ccc1O | -19 | 24 | -5 | -13 | -11 | 2 | / | /
COc1ccc(CNC(=O)C2(C)Cc3c(-c4ccc(N(C)C)cc4)ccnc3O2)cc1OC (stereo not given) | / | 19 | 55* | 16 | / | / | 73* | 50*
COc1ccc(C(=O)NCCNc2nc3ccc(C)cc3cc2C#N)cc1 | -16 | 8 | 47* | -2 | -1 | 1 | 55* | 42*
CCCc1cc(=O)oc2cc(C)cc(OCC(=O)O)c12 | -16 | 17 | 97* | -2 | -2 | 1 | 144* | 109*
SMILES | PrP UTR inh | GDH-TPI counter-1 | FBA Mtb inh | PrPC TRFRET | BJeLR viability | PfHsp40 yeast | Mtb FBA inh conf | GDH-TPI counter-2
CCN(C(=O)COc1ccc2ccc(=O)oc2c1)C1CCCCC1 | -19 | 8 | 35* | -6 | / | -1 | 72* | 51*
Cc1ccn2c(CC(C)(C)C)c(-c3ccc(F)cc3)nc2c1 | / | -5 | 3 | 8 | / | / | / | /
COc1ccc(Nc2nc(N)c(C(=O)c3ccc(OC)cc3)s2)cc1 | -7 | -6 | -2 | -20 | 6 | 9 | / | /
COc1ccc(Cn2cc(CN3[C@H](CC(C)C)COc4cc(Br)ccc4S3(=O)=O)nn2)cc1 | / | / | / | 5 | / | / | / | /
Cc1ccc2nc(-c3ccncc3)c(Nc3ccccc3)n2c1 | -53 | 6 | 3 | 9 | -10 | -1 | / | /
CC(=O)c1cc(CN2CCN(Cc3ccccc3)C(CCO)C2)cs1 (stereo not given) | -11 | -6 | -1 | -4 | 1 | 0 | / | /
CCN1CCN(C(=O)c2cn(CCOC)c(=O)c3c2c2ccccc2n3C)CC1 | -11 | 20 | 48* | 7 | -4 | -1 | 171* | 129*
CN(Cc1ccccc1)C(=O)c1ccc(NC(=O)Cc2ccc(NC(=O)C3CCCN(C(=O)C4CCCC4)C3)cc2)cc1 (stereo not given) | -21 | 1 | 1 | 5 | / | 0 | / | /
O=C(NC1(C(F)(F)F)N=C2SCCN2C1=O)c1ccccc1F (stereo not given) | / | -4 | 2 | 3 | -12 | / | / | /
Cc1nc(NC(=O)c2ccc([N+](=O)[O-])cc2Cl)sc1C(=O)N(C)C | -5 | 13 | 91* | -14 | -8 | -1 | + | 162*
COC(=O)c1ccc(Cn2ccc3ccc(-c4ccc5ccn(Cc6ccc(OC)cc6)c5c4)cc32)cc1 | / | / | / | 7 | / | / | / | /
c1ccc2c(N3CCOCC3)nc(N3CCOCC3)nc2c1 | 0 | 14 | 110* | -6 | 9 | -3 | + | 163*
Cc1cn(C2CCCCC2)c(=O)n(-c2ccccc2)c1=O | -8 | 1 | 37* | 4 | / | 2 | + | 177*
